# Assay results taken from PubChem BioAssay (EPA / NIEHS).
# Activity calls are given as the source filed them. Rule for the calls: active = hit-call score of the fitted dose curve at least 0.9, where 1 is the maximum; inactive = score below 0.9.
# Experiment: ATG_M_19_CIS: Attagene CIS-FACTORIAL HepG2 Assay for M19 Transcription Factor (Internal Marker) (AID 2282939)
# Conditions: HepG2 Attagene CIS-FACTORIAL M19 internal marker reporter; actives raise or lower the signal
# Procedure: ATG_CIS is a cell-based, multiplexed-readout assay that uses HepG2, a human liver cell line, with measurements taken at 24 hours after chemical dosing in a 24-well plate.ATG_M_19_CIS is one of 52 assay component(s) measured or calculated from the ATG_CIS assay. It is designed to make measurements of mRNA induction, a form of inducible reporter, as detected with fluorescence intensity signals by Reverse transcription polymerase chain reaction (RT-PCR) and Capillary electrophoresis technology.Data from the assay component ATG_M_19_CIS was analyzed into 1 assay endpoint. This assay endpoint, ATG_M_19_CIS, was analyzed with bidirectional fitting relative to DMSO as the negative control and baseline of activity. Using a type of inducible reporter, measures of mRNA for gain or loss-of-signal activity can be used to understand the background control at the transcription factor-level as they relate to the gene . Furthermore, this assay endpoint can be referred to as a secondary readout, because this assay has produced multiple assay endpoints where this one serves a background control function. To generalize the intended target to other relatable targets, this assay endpoint is annotated to the background measurement intended target family, where the subfamily is internal marker.
# Human liver HepG2 cells are transiently transfected with multiple reporter transcription units (MRTUs) in 6-well plates using FuGene 6 reagent (Roche; 3 ml FuGene/1 mg DNA). The MRTU constructs are regulated by a cis-regulating element (promoter). […] A major difference between the CIS and TRANS system is that in CIS activities of endogenous TFs are measured, whereas the TRANS assay evaluates changes in activities of exogenous, chimeric NR-Gal4 proteins. […] At the end of 24 hour incubation, total RNA was isolated using TriZol reagent (Invitrogen). The isolated RNA is then reverse-transcribed using oligo(dT) primer and Mo-MLV reverse transcriptase (Invitrogen) with DNAse I (Ambion) treatment for 30 min. The one-tenth of the produced cDNA was amplified by PCR using Taq DNA polymerase (Invitrogen) and two reporter sequence-specific primers. The PCR products were fluorescently labeled by primer extension with 6-arboxyfluorescein (6-FAM) 5'-labeled reporter sequence-specific primer (2 min at 95 C, 20 s at 68 C and 10 min at 72 C) and these products were digested with 5U of HpaI (New England Biolabs) for 2h at 37 C. The fragments were purified using Qiaquick PCR columns (Qiagen), analyzed on an ABI 3130xL genetic analyzer (Applied Biosystems) with peak positions identified by using a set of X-rhodamine (ROX)-labeled MapMarker1000 molecular weight standards (BioVentures). The raw capillary electrophoresis data was processed using Attagraph software (Attagene).
row,SMILES,outcome
1,Oc1cccc(O)c1,inactive
2,CC(C)(C)CC(C)(C)c1ccc(O)c(-n2nc3ccccc3n2)c1,inactive
3,OC1CCC(C2CCCCC2)CC1 (stereo not given),inactive
4,CCCCCCCCCCCCCC[N+](C)(C)C,inactive
5,CCc1nn(C2CCCCC2)c2cc(C3(C#N)CCC(C(=O)O)CC3)ccc12 (stereo not given),inactive
6,CC(O)C(=O)O (stereo not given),inactive
7,COCC(C)O (stereo not given),inactive
8,CN1CCN(c2ccccc2/C=C2\SCCN(c3ccc(Cl)c(Cl)c3)C2=O)CC1,inactive
9,CCCCCCCC(=O)O,inactive
10,CCCCC(CC)COC(=O)CCCCC(=O)OCC(CC)CCCC (stereo not given),inactive
11,O=C(OCCOCCOC(=O)c1ccccc1)c1ccccc1,inactive
12,CCCOc1sc(C(=O)N2CCC(c3cc(CN)ccc3F)CC2)c(C)c1Br,inactive
13,CCOC(=O)CC(O)(CC(=O)OCC)C(=O)OCC,inactive
14,CCC(C)(C)C1CCC(O)CC1 (stereo not given),inactive
15,OC1CCCCC1,inactive
16,C=C(C)C(=O)OCCC(F)(F)C(F)(F)C(F)(F)C(F)(F)C(F)(F)C(F)(F)F,inactive
17,CC[C@H](c1ccc(O)cc1)[C@@H](CC)c1ccc(O)cc1,inactive
18,CC#C[C@]1(O)CC[C@H]2[C@@H]3CCC4=CC(=O)CCC4=C3[C@@H](c3ccc(N(C)C)cc3)C[C@@]21C,inactive
19,O=C(O)Cc1cc(I)c(Oc2cc(I)c(O)c(I)c2)c(I)c1,inactive
20,O=c1c(-c2ccc(O)cc2)coc2cc(O)ccc12,inactive

row,SMILES,outcome
1,CC1=C(/C=C/C(C)=C/C=C/C(C)=C/C(=O)O)C(C)(C)CCC1,inactive
2,CC[C@H](C)[C@@H](C(=O)O)n1sc2ccccc2c1=O,inactive
3,O=C1OC2(c3ccccc31)c1cc(Br)c(O)c(Br)c1Oc1c2cc(Br)c(O)c1Br,inactive
4,N#C[C@@H]1CC(F)(F)CN1C(=O)CNC1CC2CCC(C1)N2c1ncccn1 (stereo not given in full),inactive
5,O=C(/C=C/c1ccc(O)cc1)CC(=O)/C=C/c1ccc(O)cc1,inactive
6,CCCCC(CC)COC(=O)CCCCC(=O)OCc1ccccc1 (stereo not given),inactive
7,Cc1ccc(S(=O)(=O)O)c(C)c1,inactive
8,CC(C)(C)c1ccc(O)c(C(C)(C)C)c1,inactive
9,CCCCC[C@H](O)CC(=O)CCc1ccc(O)c(OC)c1,inactive
10,CCCCCCCCCCCCN1CCCC1=O,inactive
11,CCN(CC)CCNc1ccc(CNC=O)c2sc3ccc(OC)cc3c(=O)c12,inactive
12,c1ccc2cc3c(ccc4ccccc43)cc2c1,inactive
13,NC(=O)N(O)[C@@H]1C=C[C@H](Oc2cccc(Oc3ccc(F)cc3)c2)C1,inactive
14,NC(=O)N1C(=O)C(C(=O)c2cc(Cl)cs2)c2cc(F)c(Cl)cc21 (stereo not given),inactive
15,Cc1cc(CCN2CCN(c3nsc4ccccc34)CC2)cc2c1NC(=O)CC2(C)C,inactive
16,OCCC(F)(F)C(F)(F)C(F)(F)C(F)(F)C(F)(F)C(F)(F)F,inactive
17,COC(=O)CCCCC(=O)OC,inactive
18,C[C@@H]1C[C@H]2[C@@H]3CCC4=CC(=O)C=C[C@]4(C)[C@@]3(F)[C@@H](O)C[C@]2(C)[C@@]1(O)C(=O)COP(=O)(O)O,inactive
19,Cc1oc(-c2ccccc2)nc1CCOc1ccc(C[C@H](Nc2ccccc2C(=O)c2ccccc2)C(=O)O)cc1,inactive
20,CCc1ccc(CCOc2ccc(CC3SC(=O)NC3=O)cc2)nc1 (stereo not given),inactive
